We go through ten molecules from PubChem BioAssay.

Test [1] can be described thus: AGP1-GFP expression modulators, hit retest, confirmation, cell-based, flow cytometry, S. cerevisiae, cherry picks (AID 2273;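 active means GFP response above 150% of the DMSO level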;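 further: median GFP channel fluorescence over the whole cell population gate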). To be noted: S. cerevisiae AGP1-GFP strain, 3 h, at 10 µM. A general note: A flow cytometer gives signals particle by particle.
Test [2] deals with Integrin beta-1 (Homo sapiens) + Integrin alpha-4 (Homo sapiens) (UniProt P13612+P05556). The experiment in a line: inhibition of HUTS-21 binding to VLA-4, pilot screen, VLA-4 allosteric modulator project, U937 cells, HUTS-21 mAb, flow cytometry, validation set (AID 2674;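 active means inhibition above 50%, about 3 SD of the validation set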;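 further: antibody binding induced by the VLA-4 ligand LDV present at three times its Kd; 0% = LDV ligand with antibody and no compound and 100% = antibody without LDV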). To be noted: HUTS-21 LIBS mAb binding, at 6.7 µM, active compounds read high, binding induced by LDV ligand.
The nature of test [3]: superoxide lowering in aged yeast cells, pilot screen, validation compound set (AID 2706;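 active means superoxide response below 65% of plate, a cut near 3 SD across the whole screen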;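 further: yeast exposed to compound for one week at 30 degrees C before staining; 100% = mean of all compound wells on the same plate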). To be noted: S. cerevisiae aging, superoxide DHE fluorescence; at 10 µM; active compounds read low.
Test [4] has as its target Beta-adrenergic receptor kinase 1 (Homo sapiens) (UniProt P25098). Kind of test: GRK2 binders displacing RNA aptamer, biochemical, validation, human GRK2, bead flow cytometry (AID 488806;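 active means aptamer binding inhibition above 30%, about 3 SD of noise from non-fluorescent compounds; inactive means inhibition at or below 30%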). To be noted: bead-bound GRK2, FAM-aptamer displacement, at 10 µM, active compounds read high.
Test [5] addresses Beta-2 adrenergic receptor (Homo sapiens) (UniProt P07550). The experiment in a line: beta2AR agonists driving receptor internalization, pilot screen, cell-based, FAP fluorogen, flow cytometry, validation set (AID 504459;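 active means percent response above 42, roughly 3 SD of non-fluorescent test compounds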;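 further: agonist-driven loss of surface beta2AR via internalization measured by FAP dye flow cytometry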). To be noted: Am2.2-beta2AR cells, FAP surface receptor flow cytometry; at 10 µM; active compounds read high.
Test [6] addresses AP-2 complex subunit beta (Homo sapiens) (UniProt P63010). The experiment in a line: inhibitors of arrestin peptide binding to AP2, pilot screen, biochemical, validation set, GST-AP2 beads, flow cytometry (AID 504541;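 active means inhibition above 54%, about 3 SD of non-fluorescent compounds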;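 further: AP2 carries R879A mutation and is captured from E. coli lysate; bead-bound FITC arrestin peptide fluorescence measuring arrestin peptide binding to AP2; 0% = DMSO wells and 100% = excess unlabeled arrestin peptide control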). To be noted: FITC arrestin peptide, at 10 µM, active compounds read high, AP2 beta2 appendage fragment, R879A mutant.
The nature of test [7]: yeast V-ATPase proton transport modulators, S. cerevisiae, pHLuorin, HTS validation (AID 504600).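 Further: plate controls were DMSO for no effect and reference compound for full effect.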 To be noted: S. cerevisiae pHLuorin cytosolic pH, at 10 µM, active compounds read high.
Test [8] has as its system anti-desmoglein-3 scFv antibody binding to human DSG3. The experiment in a line: inhibitors of anti-DSG3 scFv binding to DSG3, pilot screen, biochemical, validation compound set, bead-based, flow cytometry (AID 588368;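 active means binding below the plate cutoff, the plate median minus 3 SD, with a reading above zero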;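 further: signal is the median channel fluorescence of bead-bound GFP antibody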). To be noted: Protein G beads, DSG3-Fc, scFv-GFP binding, at 10 µM, active compounds read low.
The nature of test [9]: inhibitors of fungal efflux pumps CDR1, CDR2, MDR1, pilot screen, validation compound set, multiplex, phenotypic (AID 588506;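 active means efflux inhibition above 0.42, the validation set average plus 4 SD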;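 further: Nile Red retained in cells so higher fluorescence means more efflux inhibition; 0 = negative control wells and 1 = enniatin B 25 µM full block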). To be noted: S. cerevisiae pump-expressing triplex, Nile Red efflux flow cytometry; at 10 µM; active compounds read high; the pumps come from Candida albicans.
Test [10] deals with ATP-binding cassette sub-family B member 6 (Homo sapiens) (UniProt Q9NP58). Kind of test: ABCB6 transporter inhibitors, pilot screen, K562-ABCB6 cells, flow cytometry, validation set (AID 588550;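 active means inhibition above the screen-wide mean plus 3 SD, about 51%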;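 further: 0% = DMSO wells and 100% = benzethonium chloride 70 µM positive control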). To be noted: K562-ABCB6 porphyrin accumulation, 1 h, at 10 µM, active compounds read high.
Test [11] is described as follows: promoters of myeloid differentiation in arrested cells, primary screen, cell-based, GFP/MAC1 double positive, flow cytometry, validation set (AID 588685;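 active means differentiation response of at least 50%, scaled between solvent and reference control, from cells with both markers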;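 further: compound exposure lasts four days before antibody staining and flow analysis; 0% = DMSO wells and 100% = 5 µM fulvestrant positive control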). To be noted: ER-HoxA9 marrow cells, active compounds read high, normalized: vehicle 0, fulvestrant 100.

A word on the inhibition: it is the drop in the measured response relative to a control, in per cent.

The structures appear in SMILES notation. “And” between values parts separate entries of the source, which are not always exact repeats. Identical values can stand only once. Values without a mark were called inactive. The source made the active and inactive calls. Unless noted, no stated cut-off is given here; in the data, active means response above about 15%; inactive means the rest.

Chain of Integrin beta-1 (Homo sapiens) + Integrin alpha-4 (Homo sapiens) (P05556 whole entry, looked up): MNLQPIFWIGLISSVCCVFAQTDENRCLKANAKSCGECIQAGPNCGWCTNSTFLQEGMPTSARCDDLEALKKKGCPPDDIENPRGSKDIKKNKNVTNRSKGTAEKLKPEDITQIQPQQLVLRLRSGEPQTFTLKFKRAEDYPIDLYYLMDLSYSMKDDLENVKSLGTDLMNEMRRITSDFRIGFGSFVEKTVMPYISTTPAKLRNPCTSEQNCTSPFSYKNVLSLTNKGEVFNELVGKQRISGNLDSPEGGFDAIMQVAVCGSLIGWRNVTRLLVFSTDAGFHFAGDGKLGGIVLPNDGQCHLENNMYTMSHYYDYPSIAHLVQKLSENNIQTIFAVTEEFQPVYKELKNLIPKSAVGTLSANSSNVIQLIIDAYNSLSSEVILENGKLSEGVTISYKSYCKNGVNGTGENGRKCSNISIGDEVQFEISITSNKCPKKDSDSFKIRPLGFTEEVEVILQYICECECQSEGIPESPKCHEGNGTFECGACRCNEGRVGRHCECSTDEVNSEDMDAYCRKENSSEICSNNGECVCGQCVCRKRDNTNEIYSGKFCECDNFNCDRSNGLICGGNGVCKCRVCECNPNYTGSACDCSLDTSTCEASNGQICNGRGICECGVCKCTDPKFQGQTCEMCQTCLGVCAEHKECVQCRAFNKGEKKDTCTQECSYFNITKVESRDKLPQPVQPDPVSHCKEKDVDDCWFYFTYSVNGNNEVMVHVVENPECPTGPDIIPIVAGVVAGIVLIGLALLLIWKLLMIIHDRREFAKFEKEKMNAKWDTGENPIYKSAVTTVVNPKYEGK
Chain of Integrin beta-1 (Homo sapiens) + Integrin alpha-4 (Homo sapiens) (P13612 whole entry, looked up): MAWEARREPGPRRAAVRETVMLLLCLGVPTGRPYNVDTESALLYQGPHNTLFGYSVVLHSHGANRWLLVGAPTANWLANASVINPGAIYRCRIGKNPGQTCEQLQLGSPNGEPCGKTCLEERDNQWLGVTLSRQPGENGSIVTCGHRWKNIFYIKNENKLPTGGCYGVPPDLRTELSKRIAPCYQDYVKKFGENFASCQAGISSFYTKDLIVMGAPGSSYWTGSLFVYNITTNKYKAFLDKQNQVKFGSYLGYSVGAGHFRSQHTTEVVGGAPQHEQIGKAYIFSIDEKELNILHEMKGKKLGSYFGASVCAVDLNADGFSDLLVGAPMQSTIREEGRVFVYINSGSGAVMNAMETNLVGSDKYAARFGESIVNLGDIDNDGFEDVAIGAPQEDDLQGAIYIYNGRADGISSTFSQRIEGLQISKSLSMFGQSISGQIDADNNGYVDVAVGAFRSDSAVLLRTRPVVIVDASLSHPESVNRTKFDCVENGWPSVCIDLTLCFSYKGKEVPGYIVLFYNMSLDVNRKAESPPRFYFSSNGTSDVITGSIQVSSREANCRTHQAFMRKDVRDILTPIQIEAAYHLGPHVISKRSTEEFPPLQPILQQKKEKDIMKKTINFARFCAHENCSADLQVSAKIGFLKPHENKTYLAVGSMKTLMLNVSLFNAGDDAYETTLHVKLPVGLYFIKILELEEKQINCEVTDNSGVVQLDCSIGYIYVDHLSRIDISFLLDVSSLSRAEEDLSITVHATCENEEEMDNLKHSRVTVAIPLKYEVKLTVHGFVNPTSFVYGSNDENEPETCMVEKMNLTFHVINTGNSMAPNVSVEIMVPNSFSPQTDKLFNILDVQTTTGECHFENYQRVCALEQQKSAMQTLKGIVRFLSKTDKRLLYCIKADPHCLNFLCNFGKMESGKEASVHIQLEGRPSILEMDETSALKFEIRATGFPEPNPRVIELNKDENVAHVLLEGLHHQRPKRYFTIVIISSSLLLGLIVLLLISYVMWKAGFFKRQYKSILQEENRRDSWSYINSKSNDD
Chain of Beta-2 adrenergic receptor (Homo sapiens) (P07550 whole entry, looked up): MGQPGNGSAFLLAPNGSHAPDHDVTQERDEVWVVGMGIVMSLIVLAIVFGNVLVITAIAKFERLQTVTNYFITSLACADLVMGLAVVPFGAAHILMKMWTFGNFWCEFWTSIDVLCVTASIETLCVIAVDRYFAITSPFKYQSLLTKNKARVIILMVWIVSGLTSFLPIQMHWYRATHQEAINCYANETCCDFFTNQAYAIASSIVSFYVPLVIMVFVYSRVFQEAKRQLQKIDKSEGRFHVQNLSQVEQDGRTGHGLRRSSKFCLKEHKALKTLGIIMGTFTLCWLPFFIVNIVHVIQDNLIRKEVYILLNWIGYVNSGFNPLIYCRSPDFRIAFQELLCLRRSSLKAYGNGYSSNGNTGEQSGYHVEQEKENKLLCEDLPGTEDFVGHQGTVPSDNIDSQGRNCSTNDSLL
Chain of Beta-adrenergic receptor kinase 1 (Homo sapiens) (P25098 whole entry, looked up): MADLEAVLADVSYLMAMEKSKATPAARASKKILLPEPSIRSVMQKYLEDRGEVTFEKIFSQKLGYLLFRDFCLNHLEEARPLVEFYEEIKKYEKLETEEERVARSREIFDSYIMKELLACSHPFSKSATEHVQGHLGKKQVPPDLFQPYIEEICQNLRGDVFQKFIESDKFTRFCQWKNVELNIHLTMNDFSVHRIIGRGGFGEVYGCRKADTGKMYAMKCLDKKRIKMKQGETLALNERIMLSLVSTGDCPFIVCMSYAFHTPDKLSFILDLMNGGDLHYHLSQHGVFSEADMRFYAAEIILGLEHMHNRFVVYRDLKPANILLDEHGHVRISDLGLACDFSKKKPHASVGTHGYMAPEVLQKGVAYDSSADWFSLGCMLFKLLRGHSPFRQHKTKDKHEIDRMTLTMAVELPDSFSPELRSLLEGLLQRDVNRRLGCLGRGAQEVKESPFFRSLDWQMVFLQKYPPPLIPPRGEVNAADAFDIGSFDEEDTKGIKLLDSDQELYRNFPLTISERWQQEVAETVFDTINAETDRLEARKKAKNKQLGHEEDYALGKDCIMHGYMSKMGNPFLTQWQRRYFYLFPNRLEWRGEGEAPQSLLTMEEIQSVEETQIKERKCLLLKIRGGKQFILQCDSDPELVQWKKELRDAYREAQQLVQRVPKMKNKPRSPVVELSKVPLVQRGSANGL
Chain of ATP-binding cassette sub-family B member 6 (Homo sapiens) (Q9NP58 whole entry, looked up): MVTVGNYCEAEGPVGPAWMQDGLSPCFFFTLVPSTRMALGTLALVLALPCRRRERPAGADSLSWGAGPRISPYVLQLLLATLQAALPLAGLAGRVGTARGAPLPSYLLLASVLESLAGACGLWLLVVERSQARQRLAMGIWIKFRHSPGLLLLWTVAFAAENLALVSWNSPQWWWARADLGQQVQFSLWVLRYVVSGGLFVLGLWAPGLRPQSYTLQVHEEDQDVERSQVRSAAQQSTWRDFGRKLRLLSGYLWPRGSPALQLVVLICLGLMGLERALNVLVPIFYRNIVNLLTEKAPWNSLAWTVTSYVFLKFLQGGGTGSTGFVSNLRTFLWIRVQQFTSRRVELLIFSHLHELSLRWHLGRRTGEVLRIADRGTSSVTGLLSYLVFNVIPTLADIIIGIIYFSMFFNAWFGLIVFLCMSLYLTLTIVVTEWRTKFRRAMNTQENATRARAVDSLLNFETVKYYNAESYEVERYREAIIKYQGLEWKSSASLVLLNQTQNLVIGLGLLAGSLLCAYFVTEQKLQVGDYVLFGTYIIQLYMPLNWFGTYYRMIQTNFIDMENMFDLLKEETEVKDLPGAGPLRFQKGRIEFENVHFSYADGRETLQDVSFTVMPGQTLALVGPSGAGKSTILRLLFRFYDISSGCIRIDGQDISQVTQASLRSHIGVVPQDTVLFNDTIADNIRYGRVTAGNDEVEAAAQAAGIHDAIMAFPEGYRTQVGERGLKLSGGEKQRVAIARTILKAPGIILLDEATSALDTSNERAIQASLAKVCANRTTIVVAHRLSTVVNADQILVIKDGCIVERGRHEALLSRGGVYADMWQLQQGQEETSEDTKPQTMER
Chain of AP-2 complex subunit beta (Homo sapiens) (P63010 whole entry, looked up, the tested form may be a part, one chain of several): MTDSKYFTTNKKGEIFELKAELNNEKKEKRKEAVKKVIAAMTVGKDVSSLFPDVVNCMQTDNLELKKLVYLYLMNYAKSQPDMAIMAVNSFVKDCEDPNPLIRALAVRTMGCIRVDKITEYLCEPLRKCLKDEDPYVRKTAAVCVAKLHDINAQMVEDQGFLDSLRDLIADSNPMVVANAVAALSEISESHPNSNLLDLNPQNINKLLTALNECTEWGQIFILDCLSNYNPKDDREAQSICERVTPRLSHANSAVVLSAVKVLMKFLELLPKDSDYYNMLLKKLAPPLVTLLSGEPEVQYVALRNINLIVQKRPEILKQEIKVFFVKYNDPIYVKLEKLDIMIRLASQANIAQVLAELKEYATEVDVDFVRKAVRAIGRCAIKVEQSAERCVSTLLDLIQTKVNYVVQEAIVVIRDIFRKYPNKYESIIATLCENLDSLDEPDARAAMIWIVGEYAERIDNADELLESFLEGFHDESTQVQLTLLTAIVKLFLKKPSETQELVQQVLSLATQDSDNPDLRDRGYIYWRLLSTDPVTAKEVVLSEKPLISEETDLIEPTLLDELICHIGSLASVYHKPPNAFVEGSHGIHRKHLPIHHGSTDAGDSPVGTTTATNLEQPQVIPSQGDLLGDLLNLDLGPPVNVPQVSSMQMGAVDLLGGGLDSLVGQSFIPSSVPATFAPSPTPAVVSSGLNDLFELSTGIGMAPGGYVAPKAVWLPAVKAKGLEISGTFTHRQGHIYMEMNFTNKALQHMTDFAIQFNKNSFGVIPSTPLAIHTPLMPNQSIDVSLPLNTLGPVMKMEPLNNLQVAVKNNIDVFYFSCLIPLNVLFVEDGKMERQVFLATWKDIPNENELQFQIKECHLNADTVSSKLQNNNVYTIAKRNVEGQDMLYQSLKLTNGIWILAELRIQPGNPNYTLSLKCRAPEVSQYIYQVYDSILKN

Turning to `N#C/C(C(N)=O)=c1/ccc2c(c1)N1C3=C(CCCC3)CC3CCCCC31N=2` (centres undefined), the GFP response, % of DMSO in test [1] was 100%. The inhibition is -74.8% in [2], 46.9% in test [6] and -58% in [10]. Also, in test [3], the superoxide response (% of plate) is 92.3%. The aptamer binding inhibition in [4] is -5%. Besides, the figures for the response in test [5] and in test [7] were 5.12% and -2.62%, respectively. Besides, the binding (% of control) in test [8] was 98.3%. Moreover, in test [9], the efflux inhibition (fraction of control) was 0.37. The differentiation response in test [11] is -16.3%.
Regarding `CC(NCCc1ccc(O)cc1)C(O)c1ccc(O)cc1` (centres undefined), in test [1], the GFP response, % of DMSO is 101%. In addition, the inhibition in test [2] is -13.9%; in test [6], 5.41%; in [10], 10%. Further, the superoxide response (% of plate) in [3] is 96.5%. The aptamer binding inhibition in test [4] is 2%. Further, the response was 0.53% in test [5] and -1.74% in [7]. The binding (% of control) in test [8] is 103%. In [9], the efflux inhibition (fraction of control) is -0.31. In test [11], the differentiation response was -8.19%.
Take `COc1ccc(C2=CC(=O)C=CC2=O)cc1`: the GFP response, % of DMSO in [1] was 100%. Further, the figures for the inhibition in [2], in test [6] and in test [10] were 4.84%, 64.5% (active) and -2%, respectively. Moreover, the superoxide response (% of plate) in test [3] is 80.4%. In test [4], the aptamer binding inhibition was 1%. Moreover, the response was 64.2% (active) in test [5] and 62.2% (active) in test [7]. Also, the binding (% of control) in [8] is 88.8%. Also, the efflux inhibition (fraction of control) in [9] is -0.04. Also, the differentiation response in [11] was -0.06%.
In the case of `C[C@H]1C[C@@H]2[C@H]([C@@H](O)C[C@@]3(C)[C@H]2CC[C@]3(O)C(=O)CO)[C@@]2(C)C=CC(=O)C=C12`, the GFP response, % of DMSO in [1] was 96%. The inhibition in test [2] is 10.3%; in test [6], 2.63%; in test [10], 13%. Besides, in test [3], the superoxide response (% of plate) was 88.9%. In addition, in test [4], the aptamer binding inhibition was 7%. Further, the values for the response in [5] and in test [7] were 1.51% and 0.24%, respectively. Moreover, the binding (% of control) in test [8] is 99.2%. In addition, in test [9], the efflux inhibition (fraction of control) is -0.38. Besides, the differentiation response in [11] is 0%.
In the case of `NS(=O)(=O)c1cc2c(cc1C(F)(F)F)NC(Cc1ccccc1)NS2(=O)=O` (centres undefined), in test [1], the GFP response, % of DMSO is 101%. The figures for the inhibition in test [2], in test [6] and in [10] were 7.43%, 21.3% and 6%, respectively. Further, the superoxide response (% of plate) in test [3] is 85%. In [4], the aptamer binding inhibition was 7%. For the same molecule, the response was 1.02% in test [5] and -2.03% in test [7]. Also, the binding (% of control) in test [8] is 97.4%. Moreover, the efflux inhibition (fraction of control) in [9] was 0.05. Also, in test [11], the differentiation response is -0.82%.
For `CC(=O)[C@@]1(O)CC[C@H]2[C@@H]3CCC4=CC(=O)CC[C@]4(C)[C@H]3[C@@H](O)C[C@@]21C`, in test [1], the GFP response, % of DMSO was 103%. The values for the inhibition in test [2], in test [6] and in test [10] were 12.8%, -12.8% and 10%, respectively. Also, the superoxide response (% of plate) in test [3] is 89.3%. Further, the aptamer binding inhibition in test [4] was 1%. Moreover, in test [7], the response is 4.15%. The binding (% of control) in test [8] was 100%. In test [9], the efflux inhibition (fraction of control) is -0.2. In addition, the differentiation response in [11] was -3.43%.
With `C[n+]1ccccc1/C=N/O`, in test [1], the GFP response, % of DMSO was 98%. In addition, the inhibition in test [2] is 15.2% and -21.2%; in test [6] it was -7.09% and 7.17%; in test [10], 9% and 0%. The superoxide response (% of plate) in test [3] was 102% and 95%. Further, in test [4], the aptamer binding inhibition is 2% and 0%. For the same molecule, the response is 5.73% and -2.86% in test [5]; -0.64% and -1.12% in [7]. In addition, the binding (% of control) in test [8] is 104% and 95.1%. The efflux inhibition (fraction of control) in test [9] is -0.2 and -0.47. Besides, the differentiation response in [11] was 0.82% and 2.74%.
Take `OC(CCN1CCCCC1)(c1ccccc1)c1ccccc1`: the GFP response, % of DMSO in test [1] is 96.3%. In addition, the inhibition in test [2] is 12.3%; in test [6], 2.98%; in test [10] it was 8%. Moreover, the superoxide response (% of plate) in [3] is 107%. Moreover, the aptamer binding inhibition in [4] is 2%. For the same molecule, the response in test [5] was 1.89%; in [7], 5.35%. For the same molecule, the binding (% of control) in test [8] was 103%. Further, the efflux inhibition (fraction of control) in test [9] is -0.24. In test [11], the differentiation response was -4.91%.
For `CS(=O)(=O)Nc1cccc(C(=O)CC2(O)C(=O)Nc3ccc(Br)cc32)c1` (centres undefined), the GFP response, % of DMSO in test [1] was 101%. The figures for the inhibition in [2], in test [6] and in test [10] were -10.8%, 50% and 7%, respectively. Also, the superoxide response (% of plate) in test [3] was 112%. For the same molecule, the aptamer binding inhibition in test [4] is 4%. The response in [5] was -1.29%; in test [7], -8.12%. In addition, the binding (% of control) in [8] is 101%. Besides, the efflux inhibition (fraction of control) in test [9] was 0.08. Further, the differentiation response in test [11] is 5.13%.
Consider `CC(=O)[C@H]1CC[C@H]2[C@@H]3CCC4=CC(=O)CC[C@]4(C)[C@H]3CC[C@]12C`, for which the GFP response, % of DMSO in test [1] was 96%. Also, the inhibition was 21.7% in test [2], -3.41% in test [6] and 0% in test [10]. Also, the superoxide response (% of plate) in test [3] is 136%. Further, the aptamer binding inhibition in test [4] was 5%. The response in [5] is -14.3%; in test [7], 5.39%. Also, in [8], the binding (% of control) is 99.6%. Moreover, in test [9], the efflux inhibition (fraction of control) is 0.275. Further, the differentiation response in [11] is -1.65%.
